Bioassay records (PubChem BioAssay)
uPA generation – blocks generation of uPA at the cell surface. cell surface uPA generation assay, qHTS. Potency, µM (series often up to 38.3 µM), for the others: at the top dose activity change, negative = inhibition, actives largely listed as inhibitors. hit rate 0.31% among 330,000. AID 540303; active means well fitted inhibition curve with a large enough effect; inconclusive means small, poorly fitted or top-dose-only effect; inactive means no such curve, though single readings can be large or run the other way; tested in mouse RAW 264.7 cells; further: potency means the concentration at half of the fitted maximal effect; nearly all actives have a fitted effect of over 55% in size
IL-1B inflam inh – inhibitors of inflammasome signaling (IL-1 beta secretion); THP-1 LPS/ATP IL-1B secretion, AlphaLISA, 16 h; active compounds read low; activity change, % at 57.5 µM; hit rate 4.7% among 360,000; in the data active means activity change below about -50%; inconclusive means mostly about -30% to -49%
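Secreted IL-1B measured by AlphaLISA bead assay after 16 h compound exposure of THP-1 cells; compounds (final up to 57.5 uM) added 1 h before LPS (250 ng/mL) and ATP (1.25 mM) stimulation; lower signal means less secretion.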
HT1080 IDH1KD tx – HT-1080 IDH1 knockdown cell toxicity (counter line); HT-1080 IDH1 knockdown viability, ATP luminescence, 48 h; Potency, µM (top dose mostly 46.1 µM), for the others: at the top dose activity, negative = toxicity, usual class: cytotoxic; hit rate 2% among 360,000; AID 686971;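 further: potency means the concentration at half of the fitted maximal effect; 0% = DMSO wells and -100% = cell-free medium wells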
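Viability of IDH1-knockdown HT-1080 fibrosarcoma cells was assessed by CellTiter-Glo after 48 h at 37 °C with titrated compound; concentration-effect curves were classified by fit quality and response size.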
HT1080-NT tox – kills 2HG-producing HT-1080-NT fibrosarcoma cells; HT-1080-NT fibrosarcoma viability, CellTiter-Glo ATP luminescence, 48 h; Potency, µM (series often up to 46.1 µM), inactives show at the highest dose activity, negative = less viability, most hits filed as cytotoxic; hit rate 1.6% among 360,000; AID 686970;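 further: NT is the 2HG producing partner of a matched IDH1 knockdown line; potency means the concentration at half of the fitted maximal effect; 0% = DMSO-treated cells and -100% = media-only wells without cells; nearly all actives have a fitted effect of over 55% in size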
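HT-1080-NT; 750 cells/well; 5% FBS RPMI; 48 h compound, 37 degrees C; CellTiter-Glo luminescence; curve fitting and curve-class assignment.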
TDP1 cell CPT – growth inhibition of DT40 Tdp1-/-;hTDP1 cells with camptothecin (screen for TDP1 inhibitors); chicken DT40 Tdp1-/-;hTDP1 cells + 20 nM CPT, ATP luminescence, 48 h; Potency, µM (series often up to 46.2 µM), inactives show at the highest dose activity change, negative = growth inhibition, most hits filed as inhibitors; hit rate 12% among 420,000; further: potency means the concentration at half of the fitted maximal effect; nearly all actives have a fitted effect of over 55% in size
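Cell growth measured by CellTiter-Glo luminescence after a minimum 48 h, 37 C compound exposure with 20 nM CPT in Tdp1-knockout DT40 cells stably expressing hTDP1, seeded 400/well; qHTS titration format.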
DT40 TDP1 no CPT – qHTS for Inhibitors of human tyrosyl-DNA phosphodiesterase 1 (TDP1): qHTS in cells in absence of CPT | DT40 Tdp1-/- hTDP1 cells, no CPT, ATP luminescence, 48 h | Potency, µM (titrated, usually from 46.2 µM), without a hit: top-dose activity change, negative = growth inhibition, most hits filed as inhibitors | hit rate 15% among 420,000; further: potency means the concentration at half of the fitted maximal effect; nearly all actives have a fitted effect of over 55% in size
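Luminescent ATP content (CellTiter-Glo) served as the growth readout. Knockout chicken DT40 cells expressing human TDP1 were exposed to compounds without camptothecin for a minimum 48 hr at 37 °C.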
Numbers without * were called inactive; ? = inconclusive; . = no result shown; [ ] = another dose, or the depositor's remark. Compounds with a hit are over-represented: about 19% of the library has one in this group of screens. Unless noted, the call rests on the fitted dose curve; in most records, active means well fitted curve in the direction sought with a large enough effect; inconclusive means small, poorly fitted or top-dose-only effect, or another doubt; inactive means no such curve, though single readings can be large; an effect the other way counts as inactive or inconclusive. Unless noted, on the % scale 0 is the no-effect control and ±100 the full control effect.

SMILES	uPA generation	IL-1B inflam inh	HT1080 IDH1KD tx	HT1080-NT tox	TDP1 cell CPT	DT40 TDP1 no CPT
Cc1ccccc1NC(=O)CSc1nc2c(c(=O)n(C)c(=O)n2C)n1Cc1ccccc1F	.	.	.	.	0%	-9%
CC(C)c1ccc(NC(=O)CSC2=Nc3ccccc3C3=NC(CC(=O)NC4CCCCC4)C(=O)N23)cc1 (configuration not stated)	.	.	.	.	21µM*	21µM*
CCS(=O)(=O)c1nc(S(=O)(=O)c2ccc(C)cc2)c(N2CCCC(C)C2)s1 (configuration not stated)	0%	?	-15%	-19%	-29%	-19%
O=S(=O)(c1ccc(OC(F)(F)F)cc1)N1CCCC(N2CCOCC2)C1 (configuration not stated)	1%	15	13%	16%	2%	6%
COc1cc(/C=C/C(=O)Nc2ccc(S(=O)(=O)Nc3ncccn3)cc2)ccc1OCC#N	9%	-18	0%	3%	1%	?
CCC(C)NC(=O)CSc1nc2cc(S(=O)(=O)N3CCOCC3)ccc2n1CC (configuration not stated)	-7%	-9	0%	3%	5%	9%
COc1cccc(OC)c1NC(=O)C1CCCN1C(=O)Nc1ccccc1F (configuration not stated)	4%	-2	7%	14%	10%	13%
CCOC(=O)c1ccc(N2C(=O)c3[nH]nc(-c4ccc(C)cc4)c3C2c2ccc(O)c(OCC)c2)cc1 (configuration not stated)	.	.	.	.	18µM*	23µM*
Cc1ncc(CN2CCCC(C(=O)Nc3ccc(-c4ccco4)cc3)C2)cn1 (configuration not stated)	-18%	-18	1%	12%	2%	-18%
CC(=O)Nc1ccc(S(=O)(=O)NCCC(=O)N2CCC(Cc3ccccc3)CC2)cc1	-6%	-12	-10%	-4%	?	?
CCN1CCc2nc(N)sc2C1	0%	-16	-2%	-5%	?	29µM*
O=C(c1ccncc1)N1CCC2(CCC(CNC(=O)C3(N4CCOCC4)CCCCC3)O2)CC1 (configuration not stated)	.	.	.	.	5%[9.04 µM]	-5%
COc1ccc(/C=c2\[nH]c(=O)/c(=C/c3ccc(OC)c(OC)c3)[nH]c2=O)cc1OC	.	.	.	.	-1%	-23%
O=C(NCCc1ccccc1)C1CCCN1C(=O)Nc1ccc(F)cc1 (configuration not stated)	-1%	-2	6%	12%	?	15µM*
C#CCOCCOCCOCCNc1nc(N2CCN(C(=O)CCCCCCCCCCNC(=O)[C@H](CCCCN)n3cc(CCO)nn3)CC2)nc(N2CCN(C(=O)CCCCCCCCCCNC(=O)[C@H](CCCN=C(N)N)n3cc(C[C@@H](C)CC)nn3)CC2)n1	?	-98*	?	?	?	?
Cc1cccn2c(=O)c(C(=O)NCCc3ccc(S(N)(=O)=O)cc3)c(O)nc12	.	.	.	.	-12%	-3%
CC(C)CC(COCc1cccc(C(F)(F)F)c1)N1CCN(C(=O)c2cccc(C(F)(F)F)c2)CCC1=O (configuration not stated)	6%	-67*	-6%	-9%	16µM*	23µM*
O=[N+]([O-])c1ccc(N2CCNCC2)cc1Sc1nc2ccccc2[nH]1	6%	-13	?	-26%	?	23µM*
Cc1cc2nc(-c3ccc(F)cc3)c(Cc3ccccc3)n2c(C)c1Br	.	32	?	?	21µM*	21µM*
Cc1ccc(S(=O)(=O)N2CCN(C(=O)CSc3ccc(Cl)cc3)CC2)cc1	1%	-61*	12%	12%	-13%	?
Cc1noc(C)c1CSCC(=O)Nc1cc(C(F)(F)F)ccc1N1CCCCC1	11%	-7	-12%	-3%	18µM*	16µM*
CCOC(=O)c1ccc(NC(=O)C2=C(C)C(=O)OC23CCN(C(C)C)CC3)cc1	.	.	.	.	?	2%
Cc1ccc2oc3c(c(=O)c2c1)C(c1cccc(O)c1)N(c1ccccn1)C3=O (configuration not stated)	9%	.	-15%	0%	?	?
CCCCN(CC)C(=O)CCCn1c(=O)c2cccn2c2ccccc21	.	.	.	.	?	21µM*
CCOC(=O)c1cc(OCc2csc(-c3ccccc3)n2)cc(C(=O)OCC)c1	.	.	.	.	-27%	-27%
SMILES	uPA generation	IL-1B inflam inh	HT1080 IDH1KD tx	HT1080-NT tox	TDP1 cell CPT	DT40 TDP1 no CPT
COc1cc(-c2noc(C)c2C(=O)NCCO)cc(OC)c1OC	?	-2	8%	-2%	1%	-6%
COC(=O)C[C@@H]1C[C@H]2c3cc(NS(C)(=O)=O)ccc3O[C@H]2[C@H](CO)O1	.	16	5%	16%	-9%	-21%
Cc1cccc(N2CCN(C(=O)Nc3cn(CC(C)C)c(=O)c4ccccc34)CC2)c1C	.	.	.	.	8.2µM*	7.3µM*
O=C(CSc1nc(Cc2ccccc2)nc2ccccc12)c1ccc2c(c1)OCCO2	-4%	-11	-24%	?	16µM*	23µM*
CN1CCN(S(=O)(=O)c2ccc(NC(=O)COc3ccccc3Cl)cc2)CC1	-6%	37	2%	-3%	-4%	-1%
OC(c1ccc(Cl)c(F)c1)c1ncc(-c2ccccc2F)[nH]1 (configuration not stated)	.	46	?	?	16µM*	?
Cc1cc(C)c2c(N)c(C(=O)C(C)(C)C)sc2n1	-2%	13	1%	-1%	2%	3%
O=C(NC(Cc1ccccc1)C(=O)O)/C(=C/c1ccc([N+](=O)[O-])cc1)NC(=O)c1ccco1 (configuration not stated)	0%	-15	12%	5%	1%	9%
CN(Cc1ccc2nonc2c1)Cc1nc(CC2CC2)no1	0%	-3	4%	4%	-7%	-23%
Cc1noc(C)c1CSc1nnc2n(-c3ccccc3)c(=O)c3ccccc3n12	-4%	28	-9%	16%	?	-8%
COc1cccc(CNC(=O)c2c(O)nc3ccccn3c2=O)c1	.	.	.	.	-10%	?
COc1ccccc1NC(=O)c1cc(N)cc(C(=O)Nc2ccccc2OC)c1	-1%	-20	1%	-5%	23µM*	?
O=C(c1cc([N+](=O)[O-])[nH]n1)N1CCSCC1	2%	14	1%	18%	30%	2%
Cc1ccc(CNC(=O)C2CCCN(S(=O)(=O)c3cn(C)cn3)C2)cc1 (configuration not stated)	.	.	.	.	17%	-6%
N#Cc1c(NC(=O)c2cccnc2)sc2c1CCC2	-4%	10	9.2µM*	16µM*	23µM*	?
COc1ccccc1NC(=S)NCCc1ccc(F)cc1	1%	8	12%	6%	7%	?
O=C(Nc1cccc(Cl)c1)c1cc(N=Nc2ccc([N+](=O)[O-])cc2Cl)ccc1O	14%	23	-17%	-13%	5.2µM*	2.6µM*
